Among the data in PubChem BioAssay (Tox21) are Potency and activity change, negative = cytotoxicity values, retold here.

SMILES strings stand for the structures. Inconclusive results are not listed. Where a call stands in place of a potency, no number is given. Values without a mark were called inactive. The source made the active and inactive calls. The call rests on the fitted dose curve; in most records, active means well fitted cell-killing curve with a large enough effect in the repeat runs; inconclusive means weak or mixed curves, or effect the other way; inactive means no such curve, though single readings can be large or run the other way.
Potency means the concentration at half of the fitted maximal effect.

The nature of this assay: Caspase-3/7 induction in CHO-K1 cells by small molecules, qHTS cell viability counter screen (AID 1346979). Further: nearly all actives have a fitted effect of over 35% in size. The following applies: CellTiter-Fluor fluorescence, 17 h; series mostly up to 92.4 µM. In outline: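 Cells (CHO-K1, wild type) are plated at 1,500 per well and incubated 5hr. Test compounds in DMSO are then pinned in, followed by 16hr at 37C and 5% CO2. Viability is read by CellTiter-Fluor fluorescence after 1hr.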
Take `CN1CCN(c2c(F)cc3c(=O)c(C(=O)O)cn4c3c2SCC4)CC1`: the Potency result is “inactive”.

On to `CC(Oc1c(Cl)cccc1Cl)C1=NCCN1` (stereo not drawn), for which the Potency result is “inactive”.

With `CCN[C@H]1CN(CCCOC)S(=O)(=O)c2sc(S(N)(=O)=O)cc21`, the Potency result is “inactive”.

With `C[C@@H]1CN(c2c(F)c(N)c3c(=O)c(C(=O)O)cn(C4CC4)c3c2F)C[C@H](C)N1`, the activity change, negative = cytotoxicity is 5.21% [at 19 µM].

As for `CCc1cc(Cl)c(OC)c(C(=O)NC[C@@H]2CCCN2CC)c1O`, the Potency entry was “inactive”.

On to `CCCCNCCCC`, for which the Potency entry was “inactive”.

Regarding `NC1=NCC2c3ccccc3Cc3ccccc3N12` (stereo not drawn), the Potency entry is “inactive”.

For the compound `CCCNC(C)C(=O)Nc1c(C)csc1C(=O)OC` (stereo not drawn), the Potency entry is “inactive”.

Consider `O=C(O)[C@@H](O)[C@H](O)[C@H](O)[C@@H](O)C(=O)O`, for which the Potency entry was “inactive”.

As to `CO[C@@]1(NC(=O)CSCC#N)C(=O)N2C(C(=O)O)=C(CSc3nnnn3C)CS[C@@H]21`, the Potency result is “inactive”.

Consider `CCCCCCCCCCCCCCCCOP(=O)([O-])OCC[N+](C)(C)C`, for which the Potency result is “inactive”.

For the compound `CN(C)Cc1ccccc1`, the Potency result is “inactive”.

Consider `NCCC(O)(P(=O)(O)O)P(=O)(O)O`, for which the Potency result is “inactive”.

As to `CCCC(CCC)(C(=O)OCC)C(=O)OCC`, the Potency entry is “inactive”.

On to `C[C@@H]1CN(c2c(F)c(F)c3c(=O)c(C(=O)O)cn(C4CC4)c3c2F)C[C@H](C)N1`, for which the activity change, negative = cytotoxicity was 0.544% [at 19 µM].

Take `C[C@@H](N)C(=O)O`: the Potency entry was “inactive”.

For the compound `O=C1CCCc2ccccc21`, the Potency entry was “inactive”.

In the case of `CC1(C)O[C@@H]2C[C@H]3[C@@H]4CCC5=CC(=O)CC[C@]5(C)[C@@]4(F)[C@@H](O)C[C@]3(C)[C@]2(C(=O)CCl)O1`, the Potency entry is “inactive”.

For the compound `CC(C)C(=O)OC/C=C/c1ccccc1`, the Potency entry was “inactive”.

As for `O=C(O[C@@H](C(=O)O)[C@@H](OC(=O)c1ccccc1)C(=O)O)c1ccccc1`, the Potency result was “inactive”.

For `CCOC(=O)c1cc(=O)c2c(OCC(COc3cccc4oc(C(=O)OCC)cc(=O)c34)OC(=O)[C@@H](N)CCCCN)cccc2o1`, the Potency result was “inactive”.

For the compound `C=CCCCCCCCCO`, the Potency entry was “inactive”.

On to `CN1C(=O)CC(c2ccccc2)C1=O` (stereo not drawn), for which the Potency entry is “inactive”.

For the compound `CCCc1c2oc(C(=O)O)cc(=O)c2cc2c(=O)cc(C(=O)O)n(CC)c12`, the Potency entry is “inactive”.

As to `CN1CCN(N)CC1`, the Potency result was “inactive”.

Consider `CCc1nnc(NS(=O)(=O)c2ccc(N)cc2)s1`, for which the Potency result is “inactive”.

Take `CCCCC(=O)O[C@]1(C(=O)CO)[C@H](C)C[C@H]2[C@@H]3CCC4=CC(=O)C=C[C@]4(C)[C@@]3(F)[C@@H](O)C[C@@]21C`: the Potency entry is “inactive”.

Consider `CCOc1ccc2nc(N)sc2c1`, for which the Potency result was “inactive”.

Turning to `CCCCCCn1c(=O)c2c(ncn2C)n(C)c1=O`, the Potency result was “inactive”.

For the compound `OCCN(CCO)CCN(CCO)CCO`, the Potency entry is “inactive”.

Regarding `Cc1ccc([N+](=O)[O-])cc1Cl`, the Potency entry was “inactive”.

As for `Cc1ccc(C)c(N)c1`, the Potency result is “inactive”.

Turning to `CN1[C@@H]2CC[C@H]1CC(OC(=O)c1c[nH]c3ccccc13)C2` (stereo partly drawn), the Potency result was “inactive”.

`NC(=O)Cc1cccc(C(=O)c2ccccc2)c1N`: the Potency result is “inactive”.

Regarding `CCC/C=C/CO`, the Potency result is “inactive”.

As for `O=C(O)c1cccc(Cl)c1Cl`, the Potency entry was “inactive”.

Turning to `CCCCc1ccc2nc(NC(=O)OC)[nH]c2c1`, the Potency was 1.19 µM (active).

Turning to `CCN(CC)CCNC(=O)COc1ccc(Cl)cc1`, the Potency entry is “inactive”.
